The list is not random: actives were taken first. Their share in the collection is about 12%.
HP1b chromo inh: inhibitors of HP1-beta chromodomain binding to methylated histone tails; P83916; AlphaScreen HP1-beta / biotin-H3K9me3 peptide binding; Potency, µM (doses to about 114 µM), without a hit: top-dose activity change, negative = inhibition, actives largely listed as inhibitors; 390,000 tested, 0.56% active; AID 540317; note: nearly all actives have a fitted effect of over 70% in size
Target sequence (P83916 whole entry, looked up): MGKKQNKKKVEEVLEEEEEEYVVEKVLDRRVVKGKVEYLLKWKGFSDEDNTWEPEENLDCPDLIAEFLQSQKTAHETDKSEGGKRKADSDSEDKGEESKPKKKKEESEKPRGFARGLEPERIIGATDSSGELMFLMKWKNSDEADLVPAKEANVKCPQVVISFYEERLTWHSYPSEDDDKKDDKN
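HP1-beta protein (50 nM final) preincubated 30 min at room temperature with biotinylated H3(1-18)K9me3 peptide (50 nM) in PBS pH 7.4, 0.01% Tween-20, then compound added for 30 min. AlphaScreen streptavidin donor/nickel chelate acceptor beads (10 ug/mL final), 30 min dark, luminescence read.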
JMJD2A Tudor: inhibitors of human JMJD2A Tudor domain; AlphaScreen JMJD2A-Tudor / H3K4me3 peptide binding; AID 504339; 390,000 tested, 4.4% active; Potency, µM (titrated, usually from 114 µM), inactives show at the top dose activity change, negative = inhibition, hits mostly inhibitors; O75164; note: % is set by controls: 0 for no effect and ±100 for the full control effect; nearly all actives have a fitted effect of over 50% in size
Sfp inh: blocks B. subtilis Sfp PPTase activity; Q9F4F7; Biochemical Sfp PPTase activity, qHTS; Potency, µM, for the others: largest response in the series, negative = inhibition, hits mostly inhibitors; 310,000 tested, 3.5% active;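 note: the enzyme is Sfp with the accession as filed and its product quenches rhodamine fluorescence; 0% = enzyme reaction without inhibitor and -100% = no enzyme wells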
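Buffer: 50 mM Hepes-Na pH 7.6, 10 mM MgCl2, 0.01% Nonidet P-40, 0.01% BSA. Enzyme 15 nM, pre-exposed to compound 15 min; substrates then added and fluorescence change tracked over 30 min.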
BAZ2B inh: blocks human BAZ2B; AlphaScreen BAZ2B-H3K14Ac peptide displacement; AID 504333; 360,000 tested, 4.4% active; Q9UIF8; Potency, µM (top dose mostly 114 µM), for the others: at the top dose activity change, negative = inhibition, most hits filed as inhibitors; note: % is set by controls: 0 for no effect and ±100 for the full control effect; nearly all actives have a fitted effect of over 60% in size
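Inhibition is scored as reduced AlphaScreen emission. The BAZ2B/b-H3(5-23)K14Ac complex (50 nM each) in PBS pH 7.4, 0.01% Tween-20 meets compound (up to 110 uM) for 30 min at RT before bead addition.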
PLK1 PBD block: PLK1 (human) polo-box domain binding inhibition | P53350 | 360,000 tested, 2.8% active | Potency, µM, without a hit: max response, negative = inhibition, hits mostly inhibitors | AID 720504 | Plk1 PBD binding of FITC phosphopeptide, fluorescence polarization; note: series mostly up to about 57 µM; % is set by controls: 0 for no effect and ±100 for the full control effect; nearly all actives have a fitted effect of over 65% in size
Target sequence (P53350 whole entry, looked up, the tested form may be a part): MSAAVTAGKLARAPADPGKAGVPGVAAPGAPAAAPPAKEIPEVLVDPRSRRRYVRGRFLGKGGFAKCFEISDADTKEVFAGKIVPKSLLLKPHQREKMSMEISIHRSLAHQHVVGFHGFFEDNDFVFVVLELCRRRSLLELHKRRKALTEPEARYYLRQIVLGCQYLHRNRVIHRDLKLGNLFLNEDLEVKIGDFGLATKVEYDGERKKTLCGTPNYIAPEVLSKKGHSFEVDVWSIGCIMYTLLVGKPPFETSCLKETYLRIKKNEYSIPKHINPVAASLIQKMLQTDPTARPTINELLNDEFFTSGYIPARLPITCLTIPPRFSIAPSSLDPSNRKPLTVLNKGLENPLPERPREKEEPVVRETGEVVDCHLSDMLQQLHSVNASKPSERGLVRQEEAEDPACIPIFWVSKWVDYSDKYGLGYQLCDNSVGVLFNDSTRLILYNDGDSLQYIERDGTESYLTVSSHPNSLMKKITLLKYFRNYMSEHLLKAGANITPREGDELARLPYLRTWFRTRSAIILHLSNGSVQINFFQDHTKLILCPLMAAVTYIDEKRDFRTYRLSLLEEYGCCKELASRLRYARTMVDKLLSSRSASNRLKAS
G9a block: blocks human histone lysine methyltransferase G9a; Potency, µM (series often up to 102 µM), for the others: top-dose activity, negative = inhibition, usual class: inhibitors; G9a H3K9 monomethylation, AlphaScreen, 2 h; 350,000 tested, 8.8% active; Q96KQ7; note: % is set by controls: 0 for no effect and ±100 for the full control effect; nearly all actives have a fitted effect of over 75% in size
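Chemiluminescent proximity detection of H3K9 monomethylation, read after 10 min bead incubation in the dark. Reaction: 20 nM G9a, 500 nM biotin-H3K9 peptide, 20 uM SAM cofactor, 2 h, room temperature, following 15 min enzyme-compound preincubation.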
An asterisk follows results filed as active; ? = inconclusive; / = not tested or not shown; [ ] = dose if it differs, or a comment. Calls come from the whole dose curve; as a rule, active = well fitted curve in the direction sought with a large enough effect; inconclusive = small, poorly fitted or top-dose-only effect, or another doubt; inactive = no such curve, though single readings can be large; an effect the other way counts as inactive or inconclusive. Potency is the fitted concentration of half-maximal effect.

SMILES	HP1b chromo inh	JMJD2A Tudor	Sfp inh	BAZ2B inh	PLK1 PBD block	G9a block
COc1cc(NC(=O)c2ccccc2)c(OC)cc1NC(=O)Cc1cccs1	70.8µM*	56.2µM*	-26.1%	31.6µM*	-28.4%	/
Cc1cc(NC(=S)Nc2ccc(C)c(Cl)c2)n[nH]1	-14.0%	?	?	?	-16.6%	1.26µM*
Cc1cc(C(=O)NN=C2CCCC2)c2ccccc2n1	6.1%	11.2µM*	/	-5.8%	-16.4%	-23.3%
CCOC(=O)C1=C(Nc2ccc(OC)cc2)C(N)=NC1=N	/	/	/	/	-3.6%	/
Cc1cc(C)cc(Cn2c3ccc(NC(=O)NCc4ccc(F)cc4)cc3c(=O)n2C)c1	/	/	/	/	-11.3%	/
Cc1ccc(-c2noc(-c3ccccc3NC(=O)C3CC(=O)N(c4ccccc4C)C3)n2)cc1 (stereo not given)	47.7%	-12.9%	/	-5.6%	/	-35.3%[59 µM]
COC(=O)c1c(NC(=O)CN2C(=O)NC3(CCC(C)CC3)C2=O)sc2c1CCC2 (stereo not given)	33.6%	-3.6%	/	8.8%	-6.4%	-4.7%[12.7 µM]
Cc1ccc2occ(C3NC(C(=O)O)CS3)c(=O)c2c1 (stereo not given)	43.9%	4.5%	14.1µM*	50.1µM*	0.0%	5.01µM*
COc1ccc2nc(SCC(=O)NC(C)(C)C)[nH]c2c1	13.3%	-16.9%	13.8%	-3.8%	-2.0%	47.5%
CCc1cc2c(SCC#N)ncnc2s1	0.5%	?	3.9%	6.7%	26.7µM*	/
O=C(CSc1nc2ccccc2[nH]1)NC1CCCC1	-8.7%	-22.4%	12.7%	79.4µM*	-11.3%	50.1µM*
O=S(=O)(c1ccc(F)cc1)N1CCC(N2CCCC2)CC1	?	20µM*	-9.1%	?	-8.8%	?
NC(=NCCc1c[nH]c2ccccc12)NC(=O)c1ccc(Cl)cc1	-11.0%	?	-28.2%	79.4µM*	0.3%	?
CC1Cc2ccccc2C(CCc2ccccc2)=N1 (stereo not given)	75.3%	0.0%	5.6%	-0.3%	-12.7%	-11.9%[2.33 µM]
CCC(CO)Oc1cc(NCc2cccc(O)c2)c2ncn(C(C)C)c2c1 (stereo not given)	9.9%	-26.2%	/	/	2.1%	/
Cc1ccc(NC(=O)Cn2nnc(C(=O)NCCc3ccccc3)c2N)cc1	23.8%	-29.4%	/	-30.4%	/	?
O=C(NCCCn1ccnc1)C(=O)NCC1OCCN1S(=O)(=O)c1ccccc1 (stereo not given)	33.1%	?	9.0%	22.4µM*	-7.5%	18.7%
CCC12CCC3c4ccc(O)cc4CCC3C1CC(O)C2O (stereo not given)	18.9%	-17.4%	/	/	-2.9%	/
CCOc1cc(OCC)cc(C(=O)NC(=S)Nc2cccc(C(F)(F)F)c2)c1	11.4%	-10.3%	89.1µM*	-1.4%[57.1 µM]	-3.9%	-3.3%[59 µM]
O=C(CC1OC(=O)c2ccccc21)Nc1cc(Cl)ccc1N1CCOCC1 (stereo not given)	57.1%	-14.8%	/	/	-13.1%	/
Cc1cc(NC(=O)CN2CCN(c3ccc(O)cc3)CC2)no1	?	89.1µM*	79.4µM*	-10.7%	0.0%	14.7%[0.501 µM]
COc1ccc(-c2c(C)nn3c(C(F)(F)F)cc(-c4ccccc4)nc23)cc1OC	3.7%	?	/	?	/	?
Oc1cccc2ccc[n+](CC(O)Cn3c4ccccc4c4ccccc43)c12 (stereo not given)	-6.1%	-34.6%	-28.5%	?	-3.1%	7.94µM*
CC(C)NC(=O)C1(C)CCN1C(=O)C1(c2ccccc2)CC1 (stereo not given)	/	/	/	/	-3.1%	/
Cc1ccccc1OCC(=O)OCC(=O)Nc1ccc(N2CCOCC2)cc1	20.5%	-14.8%	-3.3%	?	3.2%	-6.6%
SMILES	HP1b chromo inh	JMJD2A Tudor	Sfp inh	BAZ2B inh	PLK1 PBD block	G9a block
CCN1CCN(C(=O)CSc2nc(N)cc(N)n2)CC1	37.1%	-14.3%	-1.9%	-9.2%	-9.5%	44.7µM*
CCOc1ccc(CCN2C(=S)N([C@@H](Cc3ccc(O)cc3)CN3CCC[C@@H]3CN3C(=S)NC[C@@H]3Cc3ccc(O)cc3)C[C@@H]2Cc2ccc(O)cc2)cc1	/	/	/	/	0.9%	/
CCOc1ccc(NC(=O)CC2C(=O)N(CC)C(=S)N2CCN2CCOCC2)cc1 (stereo not given)	-4.1%	50.1µM*	10.5%	-9.3%	26.7µM*	24.9%
COCCNC(=O)/C(C#N)=C/c1ccc(-c2ccc(OC)cc2[N+](=O)[O-])o1	17.4%	-4.3%	-1.2%	-23.8%	-3.9%	-7.8%
Cc1cc(Nc2cccc(F)c2)nc(NCc2ccccc2)n1	13.3%	-23.4%	56.2µM*	-11.5%	-5.1%	4.9%[59 µM]
CCN(CC)C(=O)[C@H]1CC(CC(=O)NCCC2=CCCCC2)C(=O)N2CCc3c([nH]c4ccc(OC)cc34)[C@]12C (stereo not given in full)	35.7%	-27.3%	/	/	-6.5%	/
Cc1ccc(S(=O)(=O)/N=C2\C=C(Nc3cccc(C(=O)O)c3)C(=O)c3ccccc32)cc1	?	44.7µM*	-23.3%	12.6µM*	59.7µM*	10µM*
CCOC(=O)C1=NNC(C(=O)c2ccc(OC)cc2)C1c1ccccc1 (stereo not given)	23.2%	-11.9%	10.6%	-3.3%	-1.2%	56.2µM*
CC(=O)Nc1ccc(C(=O)COC(=O)c2cc(C)oc2C)c(F)c1	23.7%	-31.3%	/	/	-6.5%	/
O=Cc1ccc(F)c([B-](F)(F)F)c1	20.0%	-22.6%	/	/	-12.8%	/
O=c1cc(Br)c(O)c(Br)cc1Br	?	22.4µM*	/	/	21.2µM*	/
COC(=O)c1c(NC(=O)CCCOc2ccc(C)cc2)sc2c1C(C(=O)OC)CC2 (stereo not given)	?	-22.9%	/	?	/	1.12µM*
COc1cnc(-c2ccccn2)nc1Sc1cccc(Cl)c1	14.6%	?	-3.5%	-3.2%	-2.8%	66.4%[59 µM]
Cc1c(O)c2ccccc2n(-c2ccccc2)c1=O	12.5%	-0.7%	/	/	0.0%	/
CCN(CC)C(=O)c1sc2c(c1C)c(=O)n(-c1ccc(Cl)c(Cl)c1)c(=O)n2Cc1cc(=O)n2c(C)cccc2n1	42.9%	?	/	0.5%	/	1.5%[59 µM]
COc1cc(C(=O)NCCNc2nc3ccc(C)cc3cc2C#N)cc(OC)c1OC	40.9%	13.3%	5.8%	1.4%	-14.1%	6.2%
Cc1ccc(C)c(S(=O)(=O)N2CCN(C(=O)Cc3ccc(S(=O)(=O)N4CCOCC4)s3)CC2)c1	23.4%	-13.8%	/	11.6%	-4.6%	-8.9%[2.33 µM]
COC(=O)C1CCN(C(=O)COC(=O)/C=C/c2ccc(O)c(OC)c2)CC1	30.7%	-15.1%	/	/	-9.8%	/
Cn1cccc1/C=N/n1c(-c2ccc(C(C)(C)C)cc2)n[nH]c1=S	50.1µM*	50.1µM*	-2.0%	44.7µM*	?	7.94µM*
CCC1CCCCN1S(=O)(=O)c1cc(C(=O)Nc2ccc(C)c(F)c2)ccc1F (stereo not given)	31.9%	-15.3%	/	4.8%	/	1.2%[59 µM]

Bioassay records from PubChem.
